PubChem BioAssay AID1159580 (chemical genetic matrix, 2015)
“And” between values parts separate entries of the source, which are not always exact repeats. Equal values may be shown once. Hit rate of the full screen: of about 5,500 compounds, about 2,000 (36%) were called active. Not shown: some 18% with an inconclusive outcome. No stated cut-off is given here; in the data, active means normalized growth mostly below about 0.91 (no sharp cut-off); inconclusive means no clear call, values can overlap the other calls; inactive means mostly above about 0.92. Some of the results follow.

Assay: chemical genetic growth profiling, strain panel (AID 1159580);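 further: tested at 20 µM; growth read once vehicle control cultures reached saturation at 30 °C; 1 = growth at the plate median or of vehicle wells; lower values mean less growth of the strain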
Conditions: S. cerevisiae deletion strains, growth OD

Measured: normalized growth

CN(C)N=Nc1nc[nH]c1C(N)=O
inactive: locus YAL013W, strain DEP1, hits give low values 1.01 | locus YAL021C, strain ccr4, hits give low values 0.968 | locus YAL026C, strain drs2, hits give low values 1 | locus YAL030W, strain snc1, hits give low values 0.976 | locus YBL061C, strain skt5, hits give low values 0.976 | locus YBR009C, strain hhf1, hits give low values 1.02 | locus YBR021W, strain FUR4, hits give low values 1.02 | locus YBR023C, strain chs3, hits give low values 0.982 | locus YBR171W, strain sec66, hits give low values 0.969 | locus YBR229C, strain ROT2, hits give low values 1.01 | locus YBR231C, strain swc5, hits give low values 0.985 | locus YBR279W, strain paf1, hits give low values 0.966 | locus YCL011C, strain gbp2, hits give low values 0.953 | locus YCL016C, strain dcc1, hits give low values 0.957 | locus YCL029C, strain bik1, hits give low values 1 | locus YCL061C, strain MRC1, hits give low values 0.992 | locus YCL069W, strain vba3, hits give low values 0.984 | locus YCR088W, strain abp1, hits give low values 0.968 | locus YDL005C, strain med2, hits give low values 0.965 | locus YDL035C, strain GPR1, hits give low values 1.02 | locus YDL040C, strain nat1, hits give low values 0.979 | locus YDL074C, strain BRE1, hits give low values 1.01 | locus YDL101C, strain DUN1, hits give low values 1.01 | locus YDL134C, strain PPH21, hits give low values 1.02 | locus YDL185W, strain tfp1, hits give low values 0.997 | locus YDL192W, strain arf1, hits give low values 0.996 | locus YDR001C, strain nth1, hits give low values 0.975 | locus YDR069C, strain doa4, hits give low values 0.976 | locus YDR101C, strain arx1, hits give low values 1.01 | locus YDR137W, strain rgp1, hits give low values 0.975 | locus YDR150W, strain NUM1, hits give low values 1.01 | locus YDR159W, strain sac3, hits give low values 1.02 | locus YDR162C, strain NBP2, hits give low values 1.03 | locus YDR195W, strain ref2 1.01 | locus YDR297W, strain sur2, hits give low values 0.966 | locus YDR318W, strain mcm21, hits give low values 1 | locus YDR334W, strain swr1, hits give low values 0.949 | locus YDR335W, strain msn5, hits give low values 0.965 | locus YDR388W, hits give low values 0.992 | locus YDR392W, strain spt3, hits give low values 0.918 | locus YDR502C, strain sam2, hits give low values 1.01 | locus YEL003W, strain gim4, hits give low values 0.977 | locus YEL037C, strain rad23, hits give low values 0.985 | locus YEL061C, strain CIN8 (second series), hits give low values 0.98 | locus YEL061C, strain CIN8, hits give low values 1.01 | locus YER015W, strain faa2, hits give low values 0.981 | locus YER016W, strain bim1, hits give low values 0.98 | locus YER110C, hits give low values 0.995 | locus YER111C, strain swi4, hits give low values 0.987 | locus YER155C, strain BEM2 (second series), hits give low values 0.998 | locus YER155C, strain BEM2, hits give low values 1 | locus YER167W, strain BCK2, hits give low values 1.02 | locus YFR010W, strain ubp6, hits give low values 0.987 | locus YGL078C, strain dbp3, hits give low values 0.999 | locus YGL086W, strain mad1, hits give low values 1.01 | locus YGL167C, strain pmr1, hits give low values 0.981 | locus YGL173C, strain kem1, hits give low values 0.961 | locus YGL227W, strain vid30, hits give low values 0.979 | locus YGL240W, strain doc1, hits give low values 0.951 | locus YGL248W, strain PDE1, hits give low values 1.01 | locus YGL253W, strain hxk2, hits give low values 0.953 | locus YGR078C, strain PAC10, hits give low values 1 | locus YGR135W, strain pre9, hits give low values 1 | locus YGR252W, strain gcn5, hits give low values 1.05 | locus YHR013C, strain ard1, hits give low values 0.965 | locus YHR027C, strain rpn1, hits give low values 0.967 | locus YHR030C, strain SLT2, hits give low values 1.01 | locus YHR079C, strain IRE1 (second series), hits give low values 1 | locus YHR079C, strain IRE1, hits give low values 1.02 | locus YHR094C, strain hxt1, hits give low values 0.999 | locus YHR129C, strain ARP1, hits give low values 1.01 | locus YHR142W, strain chs7, hits give low values 0.926 | locus YHR200W, strain rpn10, hits give low values 1.01 | locus YIL066C, strain RNR3, hits give low values 1.01 | locus YIL073C, strain SPO22, hits give low values 1.02 | locus YIL125W, strain kgd1, hits give low values 0.995 | locus YIR030C, strain dcg1, hits give low values 1.01 | locus YJL092W, strain hpr5, hits give low values 0.984 | locus YJL095W, strain BCK1 (second series), hits give low values 0.966 | locus YJL095W, strain BCK1, hits give low values 1.01 and 1.03 | locus YJL115W, strain asf1, hits give low values 0.968 | locus YJL129C, strain trk1, hits give low values 0.958 | locus YJL134W, strain LCB3, hits give low values 1 | locus YJL154C, strain vps35, hits give low values 0.954 | locus YJL164C, strain tpk1, hits give low values 0.989 | locus YJL166W, strain qcr8, hits give low values 0.936 | locus YJL168C, strain set2, hits give low values 1.01 | locus YJL187C, strain SWE1 (second series), hits give low values 1.02 | locus YJL187C, strain SWE1, hits give low values 0.993 | locus YJR043C, strain POL32, hits give low values 1.03 | locus YJR066W, strain TOR1, hits give low values 1 | locus YJR075W, strain HOC1, hits give low values 1.01 | locus YKL009W, strain mrt4, hits give low values 1 | locus YKL068W, hits give low values 0.997 | locus YKL085W, strain MDH1 (second series), hits give low values 0.999 | locus YKL085W, strain MDH1, hits give low values 0.999 | locus YKL160W, strain elf1, hits give low values 0.931 | locus YKR001C, strain vps1, hits give low values 1 | locus YKR026C, strain gcn3, hits give low values 0.975 | locus YKR091W, strain srl3, hits give low values 0.97 | locus YLL001W, strain dnm1, hits give low values 0.916 | locus YLL026W, hits give low values 0.987 | locus YLL041C, strain sdh2, hits give low values 0.987 | locus YLR027C, strain aat2, hits give low values 0.991 | locus YLR039C, strain RIC1, hits give low values 1.04 | locus YLR058C, strain SHM2, hits give low values 1.02 | locus YLR102C, strain apc9, hits give low values 0.999 | locus YLR113W, strain HOG1, hits give low values 1.06 | locus YLR221C, strain rsa3, hits give low values 0.956 | locus YLR258W, strain gsy2, hits give low values 0.979 | locus YLR262C, strain YPT6 (second series), hits give low values 0.97 | locus YLR262C, strain YPT6, hits give low values 1.02 | locus YLR268W, strain sec22, hits give low values 1.01 | locus YLR320W, strain mms22, hits give low values 0.941 | locus YLR330W, strain CHS5, hits give low values 1.01 | locus YLR342W, strain FKS1 (second series), hits give low values 1.01 | locus YLR342W, strain FKS1, hits give low values 0.974 | locus YLR357W, strain rsc2, hits give low values 0.965 | locus YLR370C, strain arc18, hits give low values 0.973 | locus YLR371W, strain rom2, hits give low values 1 | locus YLR384C, strain iki3, hits give low values 0.985 | locus YLR418C, strain cdc73, hits give low values 1.03 | locus YML016C, strain PPZ1, hits give low values 1.01 | locus YML032C, strain rad52, hits give low values 0.993 | locus YML120C, strain ndi1, hits give low values 0.925 | locus YML124C, strain tub3, hits give low values 1 | locus YMR058W, strain fet3, hits give low values 0.979 | locus YMR078C, strain ctf18, hits give low values 0.999 | locus YMR125W, strain sto1, hits give low values 0.935 | locus YMR129W, hits give low values 0.992 | locus YMR205C, strain PFK2, hits give low values 0.927 | locus YMR223W, strain ubp8, hits give low values 0.988 | locus YMR231W, strain pep5, hits give low values 0.993 | locus YMR263W, strain SAP30, hits give low values 1.02 | locus YMR307W, strain GAS1, hits give low values 1.07 | locus YNL067W, strain RPL9B, hits give low values 1.01 | locus YNL071W, strain lat1, hits give low values 0.986 | locus YNL153C, strain GIM3, hits give low values 1 | locus YNL183C, strain NPR1, hits give low values 0.986 | locus YNL209W, strain ssb2, hits give low values 0.976 | locus YNL233W, strain BNI4, hits give low values 1 | locus YNL248C, strain rpa49, hits give low values 0.968 | locus YNL250W, strain rad50, hits give low values 0.979 | locus YNL271C, strain bni1, hits give low values 0.995 | locus YNL298W, strain CLA4, hits give low values 0.999 | locus YNL307C, strain MCK1, hits give low values 0.996 | locus YNL322C, strain KRE1 (second series), hits give low values 0.974 | locus YNL322C, strain KRE1, hits give low values 1.01 | locus YNR049C, strain mso1, hits give low values 0.967 | locus YNR052C, strain pop2, hits give low values 1 | locus YOL006C, strain TOP1, hits give low values 1.06 | locus YOL012C, strain htz1 0.752 | locus YOL147C, strain pex11, hits give low values 0.998 | locus YOR001W, strain rrp6, hits give low values 1.01 | locus YOR061W, strain CKA2, hits give low values 1.01 | locus YOR069W, strain VPS5, hits give low values 1 | locus YOR070C, strain gyp1, hits give low values 0.993 | locus YOR080W, strain dia2, hits give low values 0.973 | locus YOR083W, strain WHI5, hits give low values 0.936 | locus YOR106W, strain vam3, hits give low values 0.932 | locus YOR136W, strain idh2, hits give low values 1.01 | locus YOR144C, strain elg1, hits give low values 1.01 | locus YOR184W, strain ser1, hits give low values 1.01 | locus YOR231W, strain MKK1, hits give low values 1.02 | locus YOR265W, strain rbl2, hits give low values 0.977 | locus YOR270C, strain vph1, hits give low values 0.988 | locus YOR290C, strain snf2, hits give low values 0.943 | locus YOR316C, strain cot1, hits give low values 0.997 | locus YPL051W, strain arl3, hits give low values 0.973 | locus YPL055C, strain LGE1, hits give low values 1.02 | locus YPL078C, strain atp4, hits give low values 0.928 | locus YPL106C, strain sse1, hits give low values 0.942 | locus YPL240C, strain hsp82, hits give low values 1 | locus YPL241C, strain CIN2, hits give low values 1.01 | locus YPL256C, strain CLN2, hits give low values 1.04 | locus YPR119W, strain clb2, hits give low values 0.995 | locus YPR141C, strain kar3, hits give low values 0.987 | locus YPR163C, strain tif3, hits give low values 1 | locus YPR167C, strain met16, hits give low values 1 | strain wtn01, hits give low values 0.995
